Nine compounds from PubChem BioAssay (NCI) can be followed below.

Compounds without any hit were thinned out: in the full panel of roughly 83,000, 20% have a hit.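 A percent growth of 40 corresponds to 60% growth inhibition; 0 means no net growth; -100 means all cells died. Active threshold: below 10.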 A number with no mark means an inactive call. The source made the active and inactive calls.

What all share (assay): NCI-60 one-dose screen, 48 h (100 = growth as untreated, 0 = no growth, -100 = all killed)
Holding throughout (details): 10 µM unless noted

The subject of assay [1] is NCI-H23 lung.
The subject of assay [2] is NCI-H226 lung.
Assay [3] concerns NCI-H322M lung.
In assay [4] the test system is HOP-62 NSCLC.
Assay [5] concerns NCI-H460 lung.
Assay [6] has as its system NCI-H522 lung.
The test system of assay [7] is A549/ATCC NSCLC.
The subject of assay [8] is 786-0 renal.
Assay [9] concerns COLO 205 colon.
The test system of assay [10] is DU-145 prostate.
Assay [11] deals with MALME-3M melanoma.
Assay [12] deals with MDA-MB-231 breast.
In assay [13] the test system is RXF 393 renal.
Assay [14] concerns SF-268 CNS.
The subject of assay [15] is SF-295 CNS.
Assay [16] deals with SF-539 CNS.
Assay [17] deals with UACC-257 melanoma.
The subject of assay [18] is M14 melanoma.

As for `CCCCCCCCCCCCNC(=O)N[C@H](C(=O)N[C@H]1/C=C/CCNC(=O)/C=C/[C@H](C)NC1=O)C(C)C`, the growth was -42.8% (active) in [1]; -87% (active) in assay [2]; 3.54% (active) in assay [3]; -65.1% (active) in assay [4]; 2.24% (active) in [5]; -21.7% (active) in assay [6]. Moreover, the growth was 10.5% in [7]; -37.7% (active) in assay [8]; -51.3% (active) in [9]; 6.45% (active) in assay [10]; -1.82% (active) in assay [11]; -44.7% (active) in assay [12]. In addition, the growth in assay [13] was -98.8% (active); in assay [14] it was -44.9% (active); in assay [15], -37.4% (active); in assay [16], -49.4% (active); in assay [17], 49.9%; in [18], -82% (active).
With `CC1(C)CN(CCNc2nccc(-c3c(-c4cccc(O)c4)nc4sccn34)n2)S(=O)(=O)N1`, the growth in assay [1] was 70%; in [2], 87.5%; in assay [3], 54.2%; in assay [4], 89.1%; in assay [5], 50.6%; in assay [6], 65.1%. In addition, the growth is 117% in assay [7]; 50.6% in assay [8]; 32.1% in assay [9]; 67.9% in assay [10]; 5.36% (active) in assay [11]; 53.8% in [12]. Also, the growth in [13] was 57.1%; in assay [14] it was 84%; in [15] it was 92.9%; in assay [16], 87.2%; in [17], 46.8%; in assay [18] it was -1.68% (active).
`Cc1ccsc1C(=O)CC(=O)C(F)(F)C(F)(F)C(F)(F)F`: the growth in assay [1] was 104%; in [2], 93.1%; in assay [3], 104%; in [4], 99.4%; in [5] it was 114%; in assay [6], 112%. The growth in assay [7] is 99.4%; in assay [8], 106%; in [9], 112%; in [10], 112%; in [11], 105%; in assay [12], 96.6%. The growth in [13] was 108%; in [14], 107%; in [15], 97.1%; in [16], 102%; in [17], 108%; in assay [18], 117%.
Take `CC(C)(C)OC(=O)N1CCCN(CCNc2nccc(-c3c(-c4cccc(O)c4)nc4sccn34)n2)S1(=O)=O`: the growth in assay [1] was 94.1%; in assay [2], 91.1%; in assay [3], 92.6%; in [4] it was 115%; in [5] it was 91.4%; in [6], 92.4%. The growth in assay [7] was 101%; in [8], 87.3%; in [9], 46.2%; in assay [10] it was 85%; in assay [11] it was 17.9%; in assay [12], 84.3%. The growth in assay [13] is 78.5%; in assay [14], 110%; in assay [15], 112%; in [16] it was 104%; in [17], 62.3%; in [18], 16.7%.
In the case of `CCOC(=O)Nc1ccc2nc(N3CCCCCC3)sc2c1`, the growth in [1] was 47.9%; in [2] it was 54.3%; in [3], 46.2%; in [4], 33.2%; in assay [5], 17.1%; in assay [6], -12.7% (active). The growth in assay [7] is 32%; in assay [8], 40.2%; in [9] it was -7.85% (active); in [10], 22.4%; in assay [11] it was 38.9%; in assay [13] it was 14.4%. The growth in assay [14] is 49%; in assay [15] it was 23.5%; in [16], -1.3% (active); in assay [17], 64.3%; in assay [18], 19.5%.
Take `COc1ccc2c(c1)OC1=C(C(=O)OC1)C2c1cc(OC)c2c(c1)OCCO2` (stereo unspecified): the growth is 16.2% in assay [1]; -13.6% (active) in assay [2]; 44.3% in assay [3]; 24.1% in [4]; 6.93% (active) in assay [5]; -10.7% (active) in assay [6]. The growth in [7] is 18%; in assay [8] it was 21.4%; in assay [9], -69.6% (active); in assay [10] it was -13.7% (active); in [11] it was 62.9%; in [12], 25%. Further, the growth in [13] was 37.7%; in [14], 29.5%; in assay [15] it was 7.02% (active); in assay [16], 3.93% (active); in assay [17] it was 61%; in [18], 4.69% (active).
Consider `COc1cc(CN(CCC(O)N2CCCC2=O)Cc2ccc3c(c2)OCO3)cc(OC)c1OC` (stereo unspecified), for which the growth in [1] is 108%; in assay [2], 104%; in assay [3], 90.3%; in assay [4] it was 103%; in [5] it was 106%; in [6], 95.4%. In addition, the growth is 106% in assay [7]; 94.1% in assay [8]; 120% in assay [9]; 108% in assay [10]; 109% in [11]; 110% in [12]. Also, the growth is 121% in assay [13]; 106% in [14]; 91.5% in [15]; 100% in [16]; 109% in assay [17]; 95.8% in assay [18].
On to `CN1CCCN(CCNc2nccc(-c3c(-c4cccc(O)c4)nc4sccn34)n2)S1(=O)=O`, for which the growth in assay [1] is 67.1%; in [2], 72.4%; in assay [3], 47.9%; in assay [4] it was 84.4%; in [5], 40.2%; in [6], 59.3%. The growth was 45.8% in assay [7]; 42.2% in assay [8]; 29.3% in [9]; 54.7% in assay [10]; 9.87% (active) in assay [11]; 44.9% in [12]. Moreover, the growth in [13] is 41.3%; in assay [14], 71.5%; in assay [15], 57.8%; in assay [16] it was 57.8%; in assay [17], 36.8%; in [18] it was -0.122% (active).
For `Clc1cc2nc(-c3ccccc3)c(-c3ccccc3)nc2cc1Cl`, the growth in [1] is 79.6%; in assay [2], 89.7%; in assay [3], 106%; in [4] it was 89.9%; in [5], 94.8%; in assay [6], 86.1%. The growth in assay [7] was 100%; in assay [8] it was 103%; in assay [9], 115%; in assay [10] it was 103%; in assay [11] it was 85.8%; in assay [12], 88%. Further, the growth in [13] is 110%; in assay [14], 105%; in assay [15] it was 98.7%; in [16], 97.3%; in assay [17], 111%; in [18] it was 85.9%.
